From PubChem BioAssay AID720541 (National Center for Advancing Translational Sciences (NCATS), 2013)
Several values for one entry are separate records, joined by “and”; a condition that tells them apart may be missing. Equal entries are not always repeated. The whole screen tested about 1,300 compounds, of which about 420 (32%) were called active. Roughly 32% stayed inconclusive and do not appear here. Calls come from the whole dose curve; as a rule, active = well fitted inhibition curve with a large enough effect; inconclusive = small, poorly fitted or top-dose-only effect; inactive = no such curve, though single readings can be large or run the other way. The list shows a part of the results. Where a call stands in place of a potency, no number is given.

target: C-terminal-binding protein 1 (Homo sapiens) (UniProt Q13363); test: qHTS for Inhibitors of the Phosphatase Activity of Eya2: Carboxyl-terminal binding protein (CtBP) Counterscreen for Cherry-picked Compounds; details: purified protein-protein binding, AlphaScreen, 3 h; series mostly up to 46.1 µM; note: nearly all actives have a fitted effect of over 65% in size
In short: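 AlphaScreen using 25 nM GST-E1A with 25 nM CtBP-6xHIS; compounds at 2.5 nM–46 uM final, 2 h at room temperature, then donor/acceptor beads (20 ug/mL) for 1 h in the dark. Signal normalized to E1A peptide inhibitor (maximum inhibition) and DMSO.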
Potency is the fitted concentration of half-maximal effect.

Compound	Potency
COc1ccc(C(=O)CC(=O)Nc2ccc([N+](=O)[O-])cc2)cc1	inactive
O=C(Cn1c(S(=O)(=O)Cc2ccccc2)nc2ccccc21)N1CCCCC1	inactive
CCOC(=O)C1=C(COC(=O)CCOc2ccccc2)NC(=O)NC1C (stereo not drawn)	inactive
CN(C)c1ccc(-c2ccnc3c2CC(C)(C(=O)Nc2ccc(Cl)c(C(F)(F)F)c2)O3)cc1 (stereo not drawn)	inactive
C=CCn1cccc(C(=O)Nc2ccc(N(C)C)cc2)c1=O	inactive
Cc1cc(C)cc(COc2ccc3c(C)c(CC(=O)O)c(=O)oc3c2C)c1	inactive
COc1ccc(NC(=O)/C(C#N)=C/c2ccc(-c3ccc(Cl)c(C(=O)O)c3)o2)cc1	19 µM (active)
CCC(C)C(CO)NC(=O)/C=C/[C@H]1O[C@@H](n2cnc3c(NC(=O)c4ccccc4)ncnc32)[C@H](O)[C@@H]1O (stereo partly drawn)	inactive
O=C(Nc1cc(S(=O)(=O)N2CCOCC2)ccc1Cl)c1cc(=O)c2ccccc2o1	inactive
Cc1ccc(C(=O)Oc2ccc(C(=O)COC(=O)c3cnccn3)cc2)cc1	inactive
CCOc1ccc(NC(=O)COc2cccc3cccnc23)cc1S(=O)(=O)N1CCCC1	16.9 µM (active)
COc1ccc(C(=O)Nc2ccc3c(c2)CCCN3C(=O)c2cccs2)c(OC)c1	7.57 µM (active)
Cn1nc([N+](=O)[O-])nc1Sc1cccc2cccnc12	2.69 µM (active)
Cc1cc(NS(=O)(=O)c2ccc(NC(=O)c3cc4c(=O)n5ccccc5nc4s3)cc2)nc(C)n1	6.75 µM (active)
Cc1cccc(NC2=C(NCCO)C(=O)c3ccccc3C2=O)c1	12 µM (active)
COc1ccc(NC(=O)c2ccc(CN3CCc4ccccc4C3)cc2)c(OC)c1	inactive
O=C(O)CCc1c2ccc(=O)c(O)c-2oc2c(O)c(O)ccc12	16.9 µM (active)
CN1C(=O)NC(c2ccccc2)(C(F)(F)F)S/C1=C(/C#N)c1nnc(N2CCOCC2)n1-c1ccccc1 (stereo not drawn)	inactive
O=c1[nH]c(SCCOc2ccccc2F)nc2ccccc12	inactive
Cc1cc(=O)n2[nH]c(Nc3cccc(Cl)c3)nc2n1	inactive
CCn1nc(C(=O)Nc2nc(-c3ccccn3)cs2)c2ccccc2c1=O	3.79 µM (active)
COc1ccc(CCNc2nc(-c3ccccn3)cs2)cc1OC	7.57 µM (active)
O=C(CSc1ccc2nnc(-c3ccccn3)n2n1)Nc1ccccc1	10.7 µM (active)
CCCCC(=O)NC(c1cccc([N+](=O)[O-])c1)c1ccc2cccnc2c1O (stereo not drawn)	inactive
O=C(Nc1ncc(Cc2ccccc2Cl)s1)c1ccc(-c2cccc([N+](=O)[O-])c2)o1	inactive

Compound	Potency
O=c1nc2c(O)cccn2c2c1c(=O)[nH]c1ccccc12	3.79 µM (active)
Nc1c(N=Nc2ccc([N+](=O)[O-])cc2)c(S(=O)(=O)O)cc2cc(S(=O)(=O)O)c(/C=C/c3ccccc3)c(O)c12	7.57 µM (active)
Cn1c(=O)n(Cc2ccc(F)cc2)c(=O)c2c1nc1n2CCN1Cc1ccco1	10.7 µM (active)
O=C(CSc1nnc2c(Cl)cc(Cl)cn12)NC1CCS(=O)(=O)C1 (stereo not drawn)	inactive
COc1ccc(C(NC(C)=O)c2ccc3cccnc3c2O)cc1OC (stereo not drawn)	1.35 µM (active)
COc1ccc(Nc2nc(N)nc(CSC(=S)N3CCCCC3)n2)cc1	inactive
COc1ccc(-c2ccc(SCc3cccnc3)nn2)cc1OC	13.5 µM (active)
O=C(Nc1cc([N+](=O)[O-])ccc1O)c1cccc(C(=O)Nc2cc([N+](=O)[O-])ccc2O)c1	6.01 µM (active)
COC(=O)c1cc2c(ccc3ccccc32)oc1=O	12 µM (active)
CCc1nc2ccc(C(=O)NCCOc3ccc(OC)cc3)cn2c1N(CCC(C)C)CCN(C)C	inactive
Cc1cccc(NC(=O)COC(=O)c2cccc3c2C(=O)c2ccccc2C3=O)c1C	inactive
COc1ccc(-n2nc(C)cc2Nc2ccccc2C(=O)O)cc1	7.57 µM (active)
Cc1ccc(NC(=O)/C=C/c2ccc3c(c2)OCO3)cc1S(=O)(=O)N1CCOCC1	6.75 µM (active)
CC1C(c2ccccc2)=Nn2c(=O)n(-c3ccccc3)c(=O)n21 (stereo not drawn)	inactive
CCc1ccc(N=C2NC(=O)/C(=C/c3cc(OC)c(O)c(OC)c3)S2)cc1	19 µM (active)
CC1CCN(CC2C(=O)O[C@@H]3C[C@@]4(C)CCC[C@H](C)C4=C[C@H]23)CC(C)(C)C1 (stereo partly drawn)	inactive
O=c1c2ccccc2c(C=Nc2cccc(S(=O)(=O)NC3=NCCCCC3)c2)c(O)n1Cc1ccccc1	inactive
Clc1ccc(-n2nnnc2-c2cnc3ccccc3c2-c2ccccc2)cc1	inactive
c1ccc2c(c1)nc(Nc1ccc(N3CCCCC3)cc1)c1nncn12	15.1 µM (active)
CN(C)C1=C2C=CC=CC2/C(=C2/C=Cc3ccccc32)C=C1 (stereo not drawn)	15.1 µM (active)
CCOC(=O)c1ccc(NC(=O)c2nc[nH]c2C(=O)N[C@@H](Cc2ccccc2)C(=O)OC(C)(C)C)cc1	inactive
O=C(CSc1ccc(-c2ccccn2)nn1)N1CCCC1	8.49 µM (active)
Cn1c(=O)c2cc(S(=O)(=O)Nc3cccc(F)c3)ccc2n(C)c1=O	inactive
COc1ccc(/C=C2\CCc3ccccc3C2=O)cc1CN1CCOCC1	13.5 µM (active)
O=C(Nc1nc(-c2ccc(S(=O)(=O)N3CCOCC3)cc2)cs1)c1ccccc1	6.75 µM (active) and 7.57 µM (active)

Compound	Potency
Cc1cnc(C(=O)Nc2ccccc2-c2ccc(C)o2)cn1	inactive
O=C(O)c1ccc(Nc2cnc3ccccc3n2)cc1	inactive
Cc1ccccc1NC(=O)CSc1ccc(-c2ccccn2)nn1	3.79 µM (active)
Cc1nn(-c2ccccc2)c2c1C(c1cccnc1)N1C=C(S(=O)(=O)N3CCCCC3)C=CC1=N2 (stereo not drawn)	inactive
O=C(NC(=S)Nc1ccccc1N1CCCCC1)c1ccco1	inactive
O=C(CC(=O)c1c(F)cccc1Cl)c1ccccc1O	inactive
C/C(=C1/C=Nc2ccccc21)c1ccc(N(C)C)cc1	16.9 µM (active)
COc1cccc(/C=N/N2C(=O)CSC2=S)c1O	1.2 µM (active)
O=C1CCCC2=C1C(c1ccco1)Nc1ccc3ccccc3c12 (stereo not drawn)	inactive
Cc1cc(OC(=O)c2ccc(Cl)cc2)cc(=O)n1C	inactive
CCS(=O)(=O)N1CCC(C(=O)Oc2ccc(Cl)cc2)CC1	inactive
COc1ccc(C(CCNCc2ccc(N(C)C)cc2)C(C)C)cc1 (stereo not drawn)	12 µM (active)
CCSc1nc2ccccc2n1C(=O)c1ccc(S(=O)(=O)N2CCCCC2)cc1	inactive
O=C(O)c1c2c(nc3ccc(S(=O)(=O)N4CCC(C(=O)NC5CCCC5)CC4)cc13)CCCCC2	inactive
CSc1nc(NCCOCCO)c2sc3nc(-c4ccco4)c4c(c3c2n1)CCC4	5.36 µM (active)
CCCCC1=CC2=C(c3ccco3)C(=O)C(C)(OC(=O)c3ccc(OC)cc3)C(=O)C2=CN1CCc1ccccn1 (stereo not drawn)	inactive
O=c1cc2ncc(-n3cc([N+](=O)[O-])cn3)cn2[nH]1	inactive
CCOc1ccc(S(=O)(=O)N2CCN(C)CC2)cc1NC(=O)c1ccccc1F	7.57 µM (active)
COc1ccc(S(=O)(=O)c2c(O)c3ccc(C(=O)Nc4ccccc4F)cc3[nH]c2=O)cc1	0.757 µM (active)
COc1cc([C@H]2Oc3cc([C@H]4Oc5cc(O)cc(O)c5C(=O)[C@@H]4O)ccc3O[C@@H]2CO)ccc1O	inactive
COCC(C)n1c(-c2ccc3c(c2)NC(=O)CO3)csc1=Nc1ccc(OC(F)F)cc1 (stereo not drawn)	inactive
CN(C)c1ccc(C(=C2C=CC(=[N+](C)C)C=C2)c2c(O)c(S(=O)(=O)[O-])cc3cc(S(=O)(=O)O)ccc23)cc1	9.53 µM (active)
COc1ccc2c(c1)c1nnc(SC(C)C)nc1n2C	4.78 µM (active)
O=C(Oc1ccc(C(=S)N2CCCCC2)cc1)c1ccccc1F	inactive
CCOC(=O)N1CCN(S(=O)(=O)c2ccc(C(=O)NNc3nc4c(C)cc(C)cc4s3)cc2)CC1	inactive

Compound	Potency
COc1cc(N(C(C)=O)c2ccc(O)c(C(=O)O)c2)c2ncccc2c1	8.49 µM (active)
Cc1ccc2cc(NC(=O)CC(CC(=O)O)c3ccccc3)ccc2n1 (stereo not drawn)	15.1 µM (active)
COCCNC(=O)CCC(=O)NNc1nc2ccccc2c2nc(-c3ccccc3)nn12	inactive
Cc1sc(NC(=O)C2=COCCO2)c(C(N)=O)c1C	inactive
O=C(NC1CCCC1)c1cc(=O)[nH]c2ccccc12	inactive
CCc1nnc2c(N(C)C)nc3ccccc3n12	12 µM (active)
Cc1coc2c(C)c3oc(=O)c(CCC(=O)N4CCC(C(=O)NCCCC(=O)O)(c5ccccc5)CC4)c(C)c3cc12	15.1 µM (active)
O=c1[nH]c(/C=C\c2ccc(O)cc2)nc(O)c1[N+](=O)[O-]	inactive
CN(CC(=O)Nc1cccc(F)c1)C(=O)c1ccc(COc2ccccc2)cc1	inactive
CCOC(=O)c1ccc(NC(=S)N2CCN(CCN=CC3=C(O)CC(c4ccccc4)CC3=O)CC2)cc1 (stereo not drawn)	inactive
O=C(Nc1ccccc1)c1ccc2nc(-c3ccco3)c(-c3ccco3)nc2c1	13.5 µM (active)
COc1cc(/C=C2/C=Cc3ccccc32)ccc1N(C)C	8.49 µM (active)
COc1cc(NC(=O)c2ccc(S(=O)(=O)N(C)c3ccccc3)cc2)cc(OC)c1	inactive
CCc1cc2c(=O)[nH]c(-c3ccccn3)nc2s1	1.9 µM (active)
O=C(O)c1cccc(N2C(=O)c3cccc(Oc4ccc(Cl)cc4)c3C2=O)c1	inactive
CCCCOC(=O)CCCc1ccc([N+](=O)[O-])cc1[N+](=O)[O-]	inactive
Cc1cccc(NC(=S)N(CCN2CCOCC2)Cc2cc3cc4c(cc3[nH]c2=O)OCCO4)c1	inactive
Oc1c(C(Nc2nc3ccccc3s2)c2ccco2)ccc2cccnc12 (stereo not drawn)	6.75 µM (active)
Cc1cc(C)cc(C(=O)NC(=S)Nc2ccc3c(c2)OCCO3)c1	inactive
O=C(Nc1ccc2nc(-c3ccco3)c(-c3ccco3)nc2c1)N1CCCC1	16.9 µM (active)
O=C(Cn1c(C(=O)N2CCc3ccccc3C2)cc2sccc21)c1ccccc1	inactive
NC(=O)c1ccc(NC(=O)COC(=O)/C=C/c2ccc(Br)o2)cc1	inactive
COc1ccc(CNC(=O)c2sc(=O)n(Cc3cc(Cl)ccc3OC)c2C)cc1	inactive
